Screening data as filed in PubChem.
m-calpain inh: blocks pig calpain II enzyme activity | purified calpain II, fluorogenic peptide substrate, 30 min | inhibition, % at 16 µM | 220,000 tested, 0.37% active;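 active means inhibition above about 50%, limit read from the data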
L major viab: Leishmania major promastigote growth inhibition; AID 1063; Leishmania major promastigotes, resazurin fluorescence viability; 200,000 tested, 9% active; inhibition, % at 10 µM; in the data active means inhibition above about 50%;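 further: promastigotes grown with compound for 44 hours at 28 °C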
KCC2 mod: KCC2 (human) Cl- transport modulation; KCC2 cells, thallium flux FluoZin-2 fluorescence; 190,000 tested, 2.2% active; B-score of Tl+ flux slope (higher = more flux/activation; lower = inhibition) at 10 µM; Q9H2X9;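 active means thallium flux slope and its plate-corrected score both differing from the plate sample mean at a set confidence after two filtering rounds, in either direction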;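 further: slope of fluorescence scaled to starting intensity during 10 to 20 s after thallium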
WT yeast gro inh: growth inhibition of WT yeast, mitochondrial fusion screen. mitochondrial fusion phenotypic screen, WT strain. inhibition, % at 10 µM. 190,000 tested, 2.1% active. AID 1362; in the data active means inhibition above about 58%; tested in S. cerevisiae
ROMK primary: modulates human ROMK potassium channel activity; P48048; Tet-inducible ROMK, thallium flux fluorescence; actives lie on both sides; B-score at 10 µM; 130,000 tested, 2% active;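 active means signal ratio slope over the read window, or its plate-corrected B-score, at least 3 SD from the plate mean, either direction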;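 further: B-score of the F/F0 ratio slope over 7 to 12 s after thallium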
The depositor's hits bear a star. Only some compounds are listed: those with a hit (about 12% of all), similar ones and a draw of the others.

For O=C(Cc1ccc(Br)cc1)NCCc1ccc(Cl)cc1Cl the results were m-calpain inh 3, L major viab -5, KCC2 mod 0.054, WT yeast gro inh 7 and ROMK primary -0.68.
`CCN1CCCC1CNC(=O)C1CCN(Cc2nc(-c3cccc(Br)c3)oc2C)CC1` (stereo not drawn) gave m-calpain inh -18, L major viab 99*, KCC2 mod 0.18 and WT yeast gro inh -4.
Screening O=C(Cn1cnc2c(nnn2Cc2ccc(Cl)cc2)c1=O)N1CCN(c2ccccc2)CC1 returned m-calpain inh 40, L major viab 20, KCC2 mod -3.9* and WT yeast gro inh 8.
S=C1NCN(C2CCCCC2)CN1CCc1ccccc1 was read as m-calpain inh 24 and KCC2 mod 1.4.
For O=c1oc2ccccc2c2c1C(c1ccc(Cl)cc1)Nc1ccc3ccccc3c1-2 (stereo not drawn) the results were m-calpain inh -113, L major viab 87*, KCC2 mod 0.23, WT yeast gro inh 29 and ROMK primary 1.2.
`O=C(NCc1cccs1)c1cc(-c2ccncc2)nc2ccc(Br)cc12` gave m-calpain inh -58, L major viab 15, KCC2 mod -0.86, WT yeast gro inh -3 and ROMK primary 1.3.
`Cc1cccc(-c2ncc(CN3CCCC(CO)(Cc4cccc(Cl)c4)C3)cn2)c1` (stereo not drawn) gave m-calpain inh 1, L major viab 9, KCC2 mod -0.093, WT yeast gro inh 63* and ROMK primary 0.29.
Screening Cc1cc(NCCC(C)C)n2nc(C)c(-c3ccccc3)c2n1 returned m-calpain inh 10, L major viab 8, KCC2 mod 0.85 and WT yeast gro inh 72*.
Screening COc1cccc2cc(C(C)N(CCCN3CCOCC3)C(=S)Nc3cc(C)cc(C)c3)oc12 (stereo not drawn) returned m-calpain inh 6, L major viab 13, KCC2 mod -2.4, WT yeast gro inh 19 and ROMK primary 0.44.
`COc1ccccc1/C=C/C(=O)Nc1cccc(S(=O)(=O)NC2=NCCCCC2)c1` gave m-calpain inh -4, L major viab 11, KCC2 mod -1.5, WT yeast gro inh 12 and ROMK primary -1.2.
Screening CCOC(=O)Cc1c(Sc2ccccc2)c2ccccc2n1C returned m-calpain inh 12, L major viab -1, KCC2 mod 1.4 and WT yeast gro inh 66*.
Screening Cc1ccc2cc(C(c3nnnn3Cc3ccccc3)N3CCN(c4ccccc4)CC3)c(=O)[nH]c2c1 (stereo not drawn) returned m-calpain inh -94, L major viab 93*, WT yeast gro inh -9 and ROMK primary 0.17.
CCOC(=O)N1CCN(C(=O)C(C)(C)Oc2ccc(Cl)cc2)CC1 was read as m-calpain inh -6, L major viab -4, KCC2 mod -0.41 and WT yeast gro inh 7.
Screening CCOc1cc(NC(=S)NCC2CCCO2)c(OCC)cc1NC(=O)c1cccc(F)c1 (stereo not drawn) returned m-calpain inh 11, L major viab 26, KCC2 mod -1.2, WT yeast gro inh 6 and ROMK primary -0.42.
For COc1ccc(-c2nn(-c3ccccc3)cc2/C=N/NC(=O)c2cccc(S(=O)(=O)Nc3ccccc3OC)c2)cc1 the results were m-calpain inh -128, L major viab 52*, KCC2 mod 0.83 and WT yeast gro inh -11.
For O=C(NCC1(N2CCOCC2)CCCCC1)c1cccc(S(=O)(=O)N2CCc3ccccc3C2)c1 the results were m-calpain inh -36, L major viab 64*, KCC2 mod -0.091, WT yeast gro inh 0 and ROMK primary -0.25.
`CC(=O)c1cccc(Nc2cc(C)nc3c(C)cc(C)cc23)c1` gave m-calpain inh -1, L major viab 100*, KCC2 mod -1.7, WT yeast gro inh -28 and ROMK primary -0.95.
Screening COc1cc(NC(=O)C2=C(N3CCOCC3)/C(=C\c3ccc(Cl)cc3Cl)CC2)cc(OC)c1OC returned m-calpain inh -29, L major viab 97*, KCC2 mod -0.6, WT yeast gro inh 11 and ROMK primary -0.41.
Screening COc1ccc(Cl)cc1NC(=O)C(C)NC(c1ccccc1)c1ccccc1 (stereo not drawn) returned m-calpain inh -6, L major viab 26, KCC2 mod 0.036 and WT yeast gro inh 31.
Screening O=C(c1cc2cc([N+](=O)[O-])ccc2s1)N1CCOCC1 returned m-calpain inh 11, L major viab 6, KCC2 mod 1.6, WT yeast gro inh -35 and ROMK primary 0.89.
Screening COc1ccc(C(=O)NCCNC(C)=O)cc1S(=O)(=O)NCc1ccc(Cl)cc1 returned m-calpain inh -7, L major viab 1 and WT yeast gro inh -9.
C/C(=N\OCC(=O)Nn1c(C)nc2ccccc2c1=O)c1cccs1 was read as m-calpain inh -19 and KCC2 mod 0.24.
